The test system of this assay is VDR homodimer (NR concentration 270 nM). As to the kind of experiment: PBM binding z-score (relative to random genomic background probes); higher = stronger binding; sequences stand for … in GC…GCGATTGACAGCGTAGAATGAAGG
An outline of the steps: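 Ligand-free nuclear receptor dimers were applied to custom Agilent 4×180K protein-binding microarrays whose double-stranded probes carried direct-repeat seeds, single-nucleotide variants, half-site ablations and random human genomic background sequences in 34-nt variable regions. Incubation lasted 1 h. Binding z-scores were computed against the random background probes from regression-normalized fluorescence.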
With ACTAGTTGGTCAGCTGAGGTCACAGACAATTCGG, the PBM binding z-score is 2.9. In turn, AACACAGGGTCATCGTAGGCCAGAGTACGCACAG displayed a PBM binding z-score of 3.84.

Consider TAGCCTAGCTCATTGGGCCAGTATAGTACGCATC, for which the PBM binding z-score was -0.87. Take CCTACTGGGCCACGAGAGGTCATTGATTCAGTGA: the PBM binding z-score came out at 3.47. Turning to TTACCAAGTTGAAAGGTCGTTGATGCACGCCTTG, the PBM binding z-score was 1.58.

In turn, ACTATTAGTTGAGACGAGGACAACCGATAGGTTG returned a PBM binding z-score of 0.657. Consider CCTAGCAGGCCGGGGTCACTCAAGCATTTCGCTT, for which the PBM binding z-score came out at 3.75. With TCATATAGGTAAAGGTGAAGGTCGAACGATATGA, the PBM binding z-score was found to be 0.402. As for CCTACTGGGCCATTAGGTCATTGATATCAACGTT, the figure is 1.01; as for ACAGACAGTTGATGAAGGTAACTCAGGCTATCAT, 0.0979. GCTGCTAGGTCAACTGATAGTCAGCTAAAGCTCG came in with a PBM binding z-score of 0.0089. Regarding TAGCCTAGCTCATGGGCCAGTATACCACGCGAAC, the PBM binding z-score was -0.464. In turn, AGAATGAGGTTATTAAGAACAGGGAATTGCGGTC yielded a PBM binding z-score of 1.27. As for ATCTCTAGGTAAAAGTTCACTGAATCCCGAGGAT, the figure is 2.79.

As to GATACAGGGTCAAGGCGAGAGTACGCGTATTGAT, the PBM binding z-score was found to be 2.48. AGAATGAGGTTATTAAGATCAGGAAATTGCGGTC had a PBM binding z-score of 1.18.

For GCTAGCAGTCCATTTGGGTCACTCAATGACGGGC, the PBM binding z-score is 0.912. Regarding CCAGATAGGTGAAAGGTAACTCAGTCTGGTACGC, the PBM binding z-score amounted to 0.348.

For ATCGAAAGGTCGACGAGGCGAGTATACACCGTTT, the PBM binding z-score came out at 0.605. Turning to CTCGAAAGGTCGGGCTCAGGTGAGTATACCAAAC, the PBM binding z-score amounted to 0.356.

The sequence CGAACTAGGTCAAGGATAGTGAATCTCCGCACGC registered a PBM binding z-score of 0.279.

ATATGTAGGTTATCGGGTCATTCGGTTTGCGCAT registered a PBM binding z-score of 4.19.

For ATCTCTAGGTAAGACTCAGTGCAGTGAAGAACGC, the PBM binding z-score worked out at 0.24. For the sequence CGTCCAAGGGCAGAGAGGTCAGTGAATGCCGAGT, the PBM binding z-score was determined as 3.19. Regarding AATACAGGGTCATCGTAGGCCACAGTACGCACAG, the PBM binding z-score is 3.13. ATCTCTAGGTAAGAGTCAGTTCAGTGAAGAACGC: the PBM binding z-score worked out at 0.916. As for AGAACGAGGGCAATGAGTTGATAGCCCGGGTGGC, the figure is 2.96; as for TCTGCTCGGTCAACGATGGTCAGCTAATCTGCTA, -0.978. Take AGTCAAAGTTCACTAGGTAACGTAGGATTCAGCT: the PBM binding z-score worked out at 3.59. With TCTGCTAGGTCAGTTGGTCATCTAACGAGCTGCC, the PBM binding z-score is -0.506. The sequence CCTAGCAGGACAATCTGGGTCACTCAAGGCTTGA registered a PBM binding z-score of 0.0931.

Regarding CCTACTGGGCCAACGTCATTGATCAGTCAAAGCA, the PBM binding z-score is -0.545. The value for CACACAGGGTCAGCTAGGCCAGAGTAGGGACGGC was 2. The sequence GCTTACGGGTCGAAGGTTATAGCATGAATAGAAT had a PBM binding z-score of 0.682. In turn, CCTGGTTGGTCAGGAGGTCACACACCGGATATGA came in with a PBM binding z-score of 2.44.

With CAAACTAGGTCACACAGGTCAAAGTCCGTGCGTA, the PBM binding z-score was 4.16. As for CCTACTGGGCCAAAAAGGTCATCGATGCCGATAA, the figure is 1.99; as for GCTGCTAGCTCAACTGATGGTCAGCTAAAGCTCG, -1.04; as for GCGACTGGGGCAAAGCATGTTACCATAAGGTTGG, -0.625.

These data come from the supplement of paper PMC6555819.
